Screening data from PubChem.
ALDH1A1 inh: inhibitors of human aldehyde dehydrogenase 1A1; P00352; Purified ALDH1A1, NADH fluorescence, propionaldehyde substrate; Potency, µM (highest dose often 75.3 µM), inactives show at the highest dose activity, negative = inhibition, actives largely listed as inhibitors; actives 7.3% (n = 220,000);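 further: potency means the concentration at half of the fitted maximal effect; plate controls were no enzyme wells and a reference inhibitor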
PNC inhibitor: inhibitors of perinucleolar compartment assembly. actives 3.1% (n = 140,000). PC3M PTB-GFP, PNC prevalence imaging, 16 h; stronger effect = lower value. activity change (PNC), negative = inhibition, % at 10 µM;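 active means readout at or below -70, meaning at least 70% loss of cells showing the perinucleolar compartment, a nuclear body marking cancer cells; inconclusive means readout between -30 and a set limit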;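 further: plate controls were DMSO wells for no effect and camptothecin positive control wells for full effect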
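Compounds are pinned in duplicate onto adhered PC3M cells stably expressing GFP-tagged PTB and incubated 16 h at 37 C. Cells are then fixed, nuclei stained with Hoechst, and PNC-positive cells counted.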
HPGD inh: inhibitors of human 15-hydroxyprostaglandin dehydrogenase (HPGD); actives 4.3% (n = 150,000); Potency, µM, for inactives: at the highest dose activity change, negative = inhibition, most hits filed as inhibitors; purified HPGD, NADH fluorescence kinetic, PGE2 substrate; P15428; further: potency means the concentration at half of the fitted maximal effect
Target sequence (P15428 whole entry, looked up): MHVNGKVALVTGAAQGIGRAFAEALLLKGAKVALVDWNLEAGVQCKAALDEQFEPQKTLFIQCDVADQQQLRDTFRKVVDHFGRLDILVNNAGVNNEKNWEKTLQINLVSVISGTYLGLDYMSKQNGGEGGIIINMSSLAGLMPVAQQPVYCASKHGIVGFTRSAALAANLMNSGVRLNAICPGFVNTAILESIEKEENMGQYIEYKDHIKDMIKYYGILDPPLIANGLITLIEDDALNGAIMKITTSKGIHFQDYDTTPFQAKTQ
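20 nM HPGD preincubated 15 min at room temperature with compound in 50 mM Tris-HCl pH 8, 0.01% Tween 20. Started with 1 mM NAD+ and 30 uM prostaglandin E2; NADH fluorescence (360/450 nm) read 5 times over 30-s intervals, last minus first.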
An asterisk follows results filed as active; ? = inconclusive; / = no result given; [ ] = remark or other dose. Compounds with a hit are over-represented: about 11% of the library has one in this group of screens. Unless noted, the call rests on the fitted dose curve; in most records, active means well fitted inhibition curve with a large enough effect (not every such curve was filed as active); inconclusive means small, poorly fitted or top-dose-only effect, or another doubt; inactive means no such curve, though single readings can be large or run the other way. Unless noted, on the % scale 0 is the no-effect control and ±100 the full control effect.

SMILES | ALDH1A1 inh | PNC inhibitor | HPGD inh
CC(C)[C@H](N)c1nnc(SCC(=O)c2ccc(Cl)cc2)o1 | 3% | -23 | -15%
O=c1[nH]c(=S)[nH]c2c1CN(CCCN1CCOCC1)CN2 | 9%[13.5 µM] | / | -4%
C(=C\c1nnc2c3ccccc3ncn12)/c1ccccc1 | ? | -97* | -30%
Nc1nonc1C(=O)N1CCCC1 | -4% | / | /
Cc1n[nH]c(C)c1C(=O)CC1(O)C(=O)N(CCc2ccccc2)c2ccc(Cl)cc21 (configuration not stated) | ? | 24 | 1%
COc1ccc(-c2noc(CSc3nc4ccccc4c(=O)n3-c3ccc(C)cc3)n2)cc1 | -1% | -6 | -6%
Cc1cc(NC(=O)CSc2nc3ccsc3c(=O)n2CCCC(=O)NCCc2ccccc2)no1 | 10% | / | /
CC(=O)N1CCN(c2ccccc2NC(=O)c2ccc(-c3cccc([N+](=O)[O-])c3)o2)CC1 | 14µM* | / | /
CCOC(=O)c1c(N)sc(C(=O)Nc2ccccc2F)c1C | -3% | / | /
Cc1ccc(NC(=O)/C=C/c2ccc([N+](=O)[O-])s2)cc1 | -3% | -17 | -14%
COc1ccc(Cc2n[nH]c(=S)n2C)cc1Br | -8% | / | /
Cc1ccc(CN2CCN(/N=C/c3cc(Br)cc(Br)c3O)CC2)c(C)c1 | -1% | -11 | -9%
CNC(=O)CSc1nnnn1-c1cc(C)ccc1C | ? | 247 | -8%
Oc1cccc(C(=S)N2CCCCC2)c1 | 11µM* | / | /
CCN(CC)CCN(Cc1cc2ccc(C)cc2[nH]c1=O)C(=O)Nc1ccc(Cl)cc1 | -1% | / | /
CCOC(=O)C1C(c2cccc(F)c2)NC(=S)NC1(O)C(F)(F)F (configuration not stated) | ? | ? | -2%
Cc1cc(S(=O)(=O)N2CCN(c3ccccc3O)CC2)c(C)s1 | ? | 40 | -6%
Cc1ccc(S(=O)(=O)N(C)CCCC(=O)Nc2ccc(C)cc2C)cc1 | 9% | 3 | -2%
O=C(N/N=C/c1ccco1)c1cc(Br)ccc1OCc1ccccc1 | ? | 8 | ?
O=C(O)c1ccc(CSc2nnnn2C2CCCCC2)cc1 | 18µM* | ? | -21%
O=C(CSCc1nc2c(nnn2Cc2ccc(F)cc2)c(=O)[nH]1)Nc1c(Cl)cc(Cl)cc1Cl | 2% | / | /
Cc1ccc(C(c2nnnn2Cc2ccccc2)N2CCN(Cc3ccccc3)CC2)cc1 (configuration not stated) | 22µM* | ? | 0%
Cc1c(C(N)=O)sc(N)c1C(=O)OC(C)C | -5% | ? | -22%
CC1CC(C)(C)NC(=S)N1CCCC(=O)Nc1ccc(F)cc1 (configuration not stated) | -13% | / | /
CN1CC[C@@]2(CCCN(S(=O)(=O)c3ccccc3)C2)C1 | -15% | / | -10%
SMILES | ALDH1A1 inh | PNC inhibitor | HPGD inh
COc1ccc(NC(=O)c2cc3c(Cl)nc4ccccc4c3s2)cc1OC | 3% | -88* | -5%
Cc1cccc(Sc2ccc([N+](=O)[O-])cn2)c1 | -6% | -15 | -7%
Nc1nc2ccccc2n1C(=O)c1cccs1 | 0% | / | /
COc1cccc(NC(=S)NCCc2ccccn2)c1 | -11% | / | /
O=C(CCc1ccc(S(=O)(=O)N2CCOCC2)cc1)N/N=C/c1ccc(O)c(O)c1O | 13µM* | -111* | ?
COc1ccc(S(=O)(=O)N(C)C)cc1NC(=O)CSc1nnc(-c2cccnc2)o1 | 3% | / | /
Cc1ccc(N(CCCCN2C(=O)c3ccccc3C2=O)C(=O)c2cccc([N+](=O)[O-])c2)cc1 | ? | 9 | -8%
COc1ccc(N(C)S(=O)(=O)c2cccc(C(=O)NCC3CCCO3)c2)cc1 (configuration not stated) | ? | 35 | -15%
O=C(N/N=C\c1ccc2c(c1)OCO2)c1ccco1 | -4% | ? | /
COc1ccc(-c2c3c(=O)n(C)c(=O)n(C)c3cn2-c2ccccc2)cc1 | ? | -91* | -12%
Cc1cc(C(=O)CSC(C)c2nc3ccccc3c(=O)[nH]2)c(C)n1C (configuration not stated) | 15% | 6 | -15%
CCCCc1ncc(CN2CCN(Cc3ccc(C)cc3)C(CCO)C2)[nH]1 (configuration not stated) | 5% | / | /
Cc1onc(-c2c(Cl)cccc2Cl)c1/C(N)=N/OC(=O)C1CC1 | -7% | / | /
COc1ccc(C(=O)N/N=C2/SCC(=O)N2Cc2ccc3c(c2)OCO3)cc1OC | 20µM* | 43 | -12%
Cc1nnc(SCc2ccccc2)[nH]c1=O | 7.1µM* | / | /
CC(=O)C1=C(C)NC(SCC(=O)c2ccc(Cl)c(Cl)c2)=C(C#N)C1c1ccco1 (configuration not stated) | 2.8µM* | 15 | 22µM*
CCCNC(=O)OC[C@@H]1O[C@H](CCON=C(C)C)C=C[C@@H]1Oc1ccc(OC)cc1 | 16%[13.5 µM] | / | /
O=C(CCC(=O)N(CC(=O)NC1CCCC1)Cc1ccc2c(c1)OCO2)Nc1nccs1 | -7% | / | /
CC(C)(C)C1C=C(Sc2ccccc2)C(=O)O1 (configuration not stated) | -7% | 19 | -21%
CCN(CC)C(=S)Nc1ccc([N+](=O)[O-])cc1 | ? | 33 | -8%
Cc1nnsc1SCCNC(=O)c1c(F)cccc1F | 8% | -82* | -10%
CC1CCN(c2oc(-c3cccc4ccccc34)nc2C#N)CC1 | ? | -100* | ?
CCOC(=O)c1cnc(SC2CC(=O)N(c3ccc(C)cc3)C2=O)nc1N (configuration not stated) | ? | -2 | -3%
COc1ccc(-c2nnc(SCCC(=O)O)n2-c2ccccc2)cc1 | ? | -2 | 32µM*
NNC(=O)c1cc(Br)cs1 | ? | -6 | -6%
SMILES | ALDH1A1 inh | PNC inhibitor | HPGD inh
Cc1ccc(-c2cc(C(F)(F)F)n3ncc(C(=O)N4CCN(C)CC4)c3n2)cc1 | ? | -100* | ?
O=C(CCSc1ccccc1)Nc1nnc(-c2cccs2)o1 | -9% | / | /
COC(=O)c1ccccc1NC(=O)c1cc([N+](=O)[O-])nn1Cc1ccccc1 | -8% | 15 | 1%
N#Cc1cccc(NC(=O)N2CCC(c3nc4c(nnn4Cc4cccc(Cl)c4)c(=O)[nH]3)CC2)c1 | -2% | 16 | 10µM*
CC(C)(C)n1nnnc1CN(Cc1ccc(F)cc1)Cc1ccco1 | 14µM* | 7 | -1%
CCCCS(=O)(=O)N1CCc2nc(COc3ccccc3)c3c(c2C1)CO[C@@H](C)C3 | 2%[13.5 µM] | / | -5%
Oc1ccc2c(c1)C1CCCC1(N1CCOCC1)O2 (configuration not stated) | 18µM* | -5 | ?
COc1ccc(NC(=O)Cn2cnc3sc(C)c(S(=O)(=O)N4CCN(C)CC4)c3c2=O)cc1OC | -2% | / | /
CC(=O)N1CCC(=NNc2nc3ccccc3s2)CC1 | -1% | / | /
O=C(O)Cn1cc2c(n1)CCCCC2 | 13% | ? | 0%
O=C(COC(=O)/C=C/c1ccc(S(=O)(=O)N2CCOCC2)cc1)NC1CCCCCCC1 | -6% | / | /
